This assay is described as follows: qHTS Assay for Lipid Storage Modulators (AID 1519). For activity change, negative = inhibition: % is set by controls: 0 for no effect and ±100 for the full control effect. The settings on record: Drosophila S3 cells, BODIPY lipid droplet/cell ratio, laser cytometry, cells loaded with oleic acid. The text has this:
NIH Molecular Libraries Probe Production Centers Network [MLPCN]
NIH Chemical Genomics Center [NCGC]
Assay Submitter (PI): Beller, Mathias; Max-Planck-Institut fur Biophysikalische Chemie
NCGC Assay Overview: Storing lipids as a reservoir for energy or the anabolism of elementary metabolites is a common feature of probably all cells and is conserved from bacteria to humans. The universal cellular lipid storage organelle is the so-called lipid storage droplet (LD). Although ubiquitous, LDs share a simple structure composed of a hydrophobic core that harbors the storage lipids, which is shielded by a droplet-specific phospholipid monolayer to which proteins are attached. The current model of LD biogenesis involves an incorporation of the lipid core into the membrane leaflets of the endoplasmic reticulum (ER) followed by a subsequent budding-like maturation of a LD, which ultimately pinches off. Once released, LD volume can increase by localized lipogenesis or fusion of existing droplets. Storage lipids are re-mobilized enzymatically by lipase activity. Lipase regulation in the adipocyte is heavily studied and involves multiple components including catecholamine signaling, the LD-associated proteins Perilipin and comparative gene identification-58 (CGI-58) and at least two lipases named hormone sensitive lipase (HSL) and adipocyte triglyceride lipase (ATGL). LD regulation outside of the adipocyte is poorly understood and only few components are known. However, there is an urgent need to learn more about ectopic fat depots as mislocalized storage of lipids, for example in the liver or muscle, is an eminent health problem associated with insulin resistance or the metabolic syndrome. We developed a laser-scanning cytometer assay to enable 1,536-well screening and combined the results of the small molecules screen with an RNAi database based on lipid storage.
NCGC Assay Protocol Summary:
We dispensed 4 uL of cells at 1.25 x 10^6 cells/mL into LoBase Aurora COC 1,536-well plates (black walled, clear bottom) with a bottle-valve solenoid-based dispenser (Aurora) to obtain 5,000 cells/well. Triacsin C (Sigma-Aldrich T-4540), an inhibitor of long-chain fatty acyl CoA synthetase that blocks synthesis of triglycerides, was used as a positive control for lipid under-storage. A total of 23 nL of compound solution of different concentrations were transferred to the assay plates using a Kalypsys pin tool equipped with a 1,536-pin array containing 10-nL slotted pins (FP1S10, 0.457-mm diameter, 50.8 mm long; V&P Scientific). One microliter of oleic acid (400 uM) was added, and the plate was lidded with stainless steel rubber gasket lined lids containing pinholes. […] Fluorescence was detected by excitation of the fluorophores with a 488-nm laser on an Acumen Explorer (TTP Lab Tech). The total intensity in channel 1 (500-530 nm) reflected lipid droplet accumulation. […] The ratio of the total intensity in PMT channel 1 over total intensity of channel 3 was also calculated. Percent activity was computed relative to an internal control (100% inhibited lipid droplet deposition due to the presence of 20 uM Triacsin C), which was added to 32 wells/plate.

The mark [1] stands for this setting: measured here: cell count channel max response.
[2] abbreviates: measured here: lipid channel max response.

Several values for one entry are separate records, joined by “and”; a condition that tells them apart may be missing. Equal entries are not always repeated. Inconclusive results are not listed. Activity calls are given as the source filed them. Calls come from the whole dose curve.

Regarding `CCC[C@@](C)(COC(N)=O)COC(=O)NC(C)C`, the activity change, negative = inhibition (at 25.7 µM (top of the series)) is -3.74% (inactive). The max response worked out at 10.2% under setting [1] and 7.74% under setting [2].

Consider `CC1=NCCc2c1[nH]c1cc(O)ccc21`, for which the activity change, negative = inhibition (at 25.7 µM (top of the series)) is 1.71% (inactive) and the activity change, negative = inhibition (at 57.5 µM (top of the series)) is 18.3% (inactive). In addition, the max response by setting is: under setting [1], 2% and 2.42%; under setting [2], 2.85% and 18.5%.

Turning to `CN(C)C(=O)Oc1cc(OC(=O)N(C)C)cc([C@@H](O)CNC(C)(C)C)c1`, under “at 25.7 µM (top of the series)”, the activity change, negative = inhibition was -0.844% (inactive). For the same compound, the max response under setting [1] came out at 2.58% and the max response under setting [2] stood at 0.267%.

As for `CC[C@]1(c2cccc(O)c2)CCCCN(C)C1`, the activity change, negative = inhibition (at 25.7 µM (top of the series)) was -0.585% (inactive). Besides, the max response reads like this: under setting [1], -13.2%; under setting [2], -11.2%.

As to `CN1C[C@H](C(=O)N[C@]2(C)O[C@]3(O)[C@H]4CCCN4C(=O)[C@H](Cc4ccccc4)N3C2=O)C[C@H]2c3cccc4[nH]cc(c34)C[C@@H]21`, the activity change, negative = inhibition (at 25.7 µM (top of the series)) is -4.57% (inactive). In addition, the max response under setting [1] was -15.1% and the max response under setting [2] was -19.9%.

Turning to `CCN(CC)C(=O)N[C@H]1C=C2c3cccc4[nH]cc(c34)C[C@@H]2N(C)C1`, the activity change, negative = inhibition (at 25.7 µM (top of the series)) is -1.39% (inactive). Also, the max response is, setting by setting: under setting [1], -15.1%; under setting [2], -15.7%.

For `C[C@H](NC(C)(C)C)C(=O)c1cccc(Cl)c1`, the activity change, negative = inhibition (at 25.7 µM (top of the series)) was -1.98% (inactive). Further, the max response under setting [1] is -0.478% and the max response under setting [2] is -2.37%.

In the case of `CCCCC/C=C\C/C=C\C/C=C\C/C=C\CCCC(=O)O`, the activity change, negative = inhibition (at 57.5 µM (top of the series)) was -9.9% (inactive). Besides, the max response stood at 20.2% under setting [1] and 8.84% under setting [2].

Take `C[C@@]12CCC(Cl)C[C@H]1CCC1C2CC[C@]2(C)C(=O)CCC12` (stereo not given in full): the activity change, negative = inhibition (at 57.5 µM (top of the series)) was 8.24% (inactive). Moreover, the max response is, setting by setting: under setting [1], 9.07%; under setting [2], 21.6%.

For `CCCCCCC(C)OC(=O)COc1ccc(Cl)cc1Cl` (stereo not given), the activity change, negative = inhibition (at 57.5 µM (top of the series)) is 1.06% (inactive). Moreover, the max response is 1.5% under setting [1] and 2.82% under setting [2].

Take `COc1cc2c3cc1Oc1c(OC)c(OC)cc4c1C(Cc1cccc(c1)Oc1ccc(c(O)c1)CC3N(C)CC2)N(C)CC4` (stereo not given): where the note is “at 57.5 µM (top of the series)”, the activity change, negative = inhibition is 6.04% (inactive). The max response runs as follows: under setting [1], 15.8%; under setting [2], 22.7%.

Take `CNc1ccccc1C(=O)O`: the activity change, negative = inhibition (at 57.5 µM (top of the series)) is -0.857% (inactive). Moreover, the max response runs as follows: under setting [1], 25%; under setting [2], 25.4%.

Take `CN1C[C@H](C(=O)N[C@@]2(C)O[C@@]3(O)C4CCCN4C(=O)C(Cc4ccccc4)N3C2=O)C[C@H]2c3cccc4[nH]cc(c34)C[C@H]21` (stereo not given in full): the activity change, negative = inhibition (at 57.5 µM (top of the series)) is 12.3% (inactive). Further, the max response was determined as 8.55% under setting [1] and 25.1% under setting [2].
